PubChem BioAssay
A number with no mark means an inactive call. No rule for the calls is given here.

Target: Pantothenate synthetase (Mycobacterium tuberculosis (strain ATCC 25618 / H37Rv)) (UniProt P9WIL5)
Test: Recombinant Mtb pantothenate synthetase (PanC) inhibitors, coupled enzyme, confirmatory (AID 375);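 also: 0% = full reaction with vehicle and 100% = no enzyme background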
Conditions: coupled enzyme assay; at 10 µM, active compounds read high

Chain of Pantothenate synthetase (Mycobacterium tuberculosis (strain ATCC 25618 / H37Rv)) (P9WIL5 whole entry, looked up): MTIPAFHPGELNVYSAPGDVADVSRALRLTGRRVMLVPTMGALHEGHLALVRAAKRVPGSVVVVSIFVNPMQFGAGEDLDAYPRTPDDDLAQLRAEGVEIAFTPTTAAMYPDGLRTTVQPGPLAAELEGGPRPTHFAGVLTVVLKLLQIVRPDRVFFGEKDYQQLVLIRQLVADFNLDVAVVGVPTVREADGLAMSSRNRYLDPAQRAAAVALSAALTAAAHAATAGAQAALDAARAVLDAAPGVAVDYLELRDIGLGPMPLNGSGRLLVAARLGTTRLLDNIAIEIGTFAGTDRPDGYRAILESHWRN

| SMILES | inhibition [%] |
| --- | --- |
| CN1CCN(S(=O)(=O)c2ccc(Sc3nnc(-c4cccs4)n3-c3ccccc3)nc2)CC1 | 3 |
| CCCn1c(NCc2cc(C)ccc2O)nc2ccccc21 | 0 |
| O=C(Nc1ccccc1-c1ccccc1)NC1CCN(CC(=O)N2CCOCC2)CC1 | 0 |
| CCCCCCC1/C(=N/O)CCC1C(=O)OC (stereo not drawn) | 0 |
| CN1C(=S)SC(C)(NO)C1(C)C (stereo not drawn) | 0 |
| COC(=O)c1sc(S(=O)(=O)N2CCN(c3ccccc3)CC2)c(C(=O)OC)c1C | 10 |
| COC(=O)Oc1c(Br)c(=O)oc2ccccc12 | 0 |
| CCOC(=O)c1ccccc1NC(=O)c1ccc(NS(C)(=O)=O)cc1 | 0 |
| COc1ccc(C(=O)NCc2nnc(SCC(=O)Nc3cc(C)cc(C)c3)o2)cc1OC | 0 |
| CC(C)Cc1nc(N2CCN(C(=O)c3ccco3)CC2)c(C#N)c2c1CCC2 | 5 |
| CCCCCC1NC(=O)NC1CCCCCC(=O)O (stereo not drawn) | 0 |
| Cc1nnc(NS(=O)(=O)c2ccc(N)cc2)s1 | 0 |
| COc1ccc2cc3cc(C(=O)NCC4CCCO4)oc3nc2c1 (stereo not drawn) | 3 |
| COc1ccccc1NS(=O)(=O)c1ccc(OC)c(OC)c1 | 8 |
| CC1CC(=O)C2=C(C1)OC(N)=C(C#N)C2c1coc2ccccc2c1=O (stereo not drawn) | 6 |
| CC(=O)NC(Cc1cc(C)ccc1C)C(=O)N1CCN(C(=O)Nc2ccc(C(C)=O)cc2)CC1 (stereo not drawn) | 0 |
| Nc1nc(F)nc2c1ncn2[C@@H]1O[C@H](CO)[C@@H](O)[C@@H]1O | 0 |
| O=C(c1cc(-c2ccco2)nn1-c1cccc(Cl)c1)N1CCCCC1 | 8 |
| CCn1nccc1C(=O)Nc1nccs1 | 5 |
| COc1ccc(CN(CCN(C)C)c2ccccn2)cc1 | 4 |
| CC(C)CNS(=O)(=O)c1ccc(CCC(=O)NCc2ccco2)cc1 | 2 |
| CCn1cc(C(=O)NCc2ccccc2OC)c(=O)c2cc(S(=O)(=O)N(C)C)ccc21 | 0 |
| O=C(Nc1cc(C(F)(F)F)ccc1N1CCCC1)c1ccc2c(c1)OCO2 | 2 |
| CCOC(=O)c1cnn(-c2cc(C)nc3c(-c4ccccc4)c(C)nn23)c1N | 6 |

| SMILES | inhibition [%] |
| --- | --- |
| CN(C)CCCNC(=O)c1ccc(CN(c2ccccc2)S(C)(=O)=O)cc1 | 0 |
| CCOc1ccc2oc(-c3ccccc3)c(C(=O)N3CCN(CCO)CC3)c2c1 | 0 |
| CC(CCc1ccccc1)NCC(O)c1ccc(O)c(C(N)=O)c1 (stereo not drawn) | 2 |
| CC(=O)Nc1ccc(NC2=CC(=O)CC(C)(C)C2)cc1 | 4 |
| COc1ccc(-c2nnc(-c3cccs3)o2)cc1OC | 0 |
| c1cc(CNc2ccc3c(c2)OCO3)ccn1 | 0 |
| O=C(NC1CC1)C1CCN(c2ccc(S(=O)(=O)N3CCOCC3)cc2)CC1 | 0 |
| COc1ccc(OC)c(S(=O)(=O)Nc2ccccc2C(=O)O)c1 | 6 |
| CCc1c(C(=O)NCCc2ccc(OC)c(OC)c2)[nH]c(C)c1C(C)=O | 12 |
| CC1CN(CC(O)COc2ccc(C(C)C)cc2)CC(C)O1 (stereo not drawn) | 0 |
| C=COC(=O)CSc1snc(SCC(=O)OC)c1C#N | 0 |
| COC(=O)C1(C)NC(c2ccco2)C2C(=O)N(c3ccc(C)cc3)C(=O)C21 (stereo not drawn) | 4 |
| COc1ccc2nc(CC(C)(C)CC(=O)O)c[n+]([O-])c2c1 | 10 |
| CCN(CC)S(=O)(=O)c1ccc(C(=O)Oc2ccc3c(c2)OCO3)cc1 | 2 |
| Nc1cc(N)nc(SCc2ccccc2)n1 | 0 |
| c1ccc(Cn2ncc3c2ncn2c(-c4ccncc4)nnc32)cc1 | 0 |
| Cc1cc(NS(=O)(=O)c2ccc(N)cc2)no1 | 1 |
| CCn1nc(C)c(NC(=O)c2cc(Br)ccc2Cl)c1C | 15 |
| Oc1cccc(C=NCc2ccccc2)c1O | 0 |
| Nc1nc(Nc2cccc3ccccc23)nc(C2CCCC2=O)n1 (stereo not drawn) | 5 |
| CSc1nnc2c3ccccc3n(CCc3ccccc3)c2n1 | 0 |
| Nc1nc2ccccc2n1/N=C/c1ccc(Br)cc1 | 1 |
| COCCCNC(=O)C1CCN(C(=O)Nc2ccc(Cl)cc2)CC1 | 0 |
| O=C(COc1ccc(=O)n(-c2ccccc2)n1)Nc1ccccc1 | 0 |
